Hits are enriched below; roughly 4.5% of the tested compounds scored in any of these assays.
DAX1 inh-1 – inhibits human nuclear receptor DAX1; 340,000 tested, 0.99% active; inhibition, % at 6.75 µM; HEK293 Gal4-DAX1 luciferase reporter, luminescence; P51843;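 active = inhibition above the mean over all tested compounds plus 3 SD, cut at about 4.2% in these data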;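 note: 0% = DAX1-transfected cells with DMSO and 100% = empty-vector control cells with DMSO; inhibition shows as a rise in luminescence from relieved DAX1 repression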
Target sequence (P51843 207-470 limits assumed): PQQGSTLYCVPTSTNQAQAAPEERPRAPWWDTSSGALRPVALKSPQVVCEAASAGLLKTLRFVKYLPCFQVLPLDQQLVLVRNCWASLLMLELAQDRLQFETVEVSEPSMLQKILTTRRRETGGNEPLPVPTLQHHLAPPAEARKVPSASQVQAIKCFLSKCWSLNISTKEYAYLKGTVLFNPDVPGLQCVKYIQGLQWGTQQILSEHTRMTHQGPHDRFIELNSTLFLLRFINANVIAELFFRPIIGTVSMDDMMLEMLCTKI
GAA850 FXN act – increases GAA850 frataxin promoter reporter activity | 360,000 tested, 0.56% active | HEK293 lucGAA850 FXN promoter luciferase reporter, 24 h; percent of 10 µM SAHA response | activation, % at 6 µM;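 active = activation above the average of all compounds screened plus 3 SD, cutoff fixed separately per campaign, cut at about 7.5% in these data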;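 note: 0% = DMSO wells and 100% = 10 µM SAHA wells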
hcDAF12 agonist – activates DAF-12 receptor from parasite H. contortus; AID 652067; activation, % at 6.8 µM; 370,000 tested, 1.4% active; HEK293 hcDAF-12 lit1-tk-luc reporter, luminescence; 0% DMSO, 100% Δ7-dafachronic acid;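 active = activation above the mean of all tested compounds plus 3 SD, cut at about 5.5% in these data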;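 note: 100% = response to 3 µM Δ7-dafachronic acid high control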
ssDAF-12 act – activators of S. stercoralis DAF-12 nuclear receptor | HEK293 ssDAF-12/GRIP1 lit1-tk-luc reporter, luminescence; % of 3 µM dafachronic acid response | activation, % at 6.8 µM | 370,000 tested, 1% active | AID 652126;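 active = activation above the mean over all tested compounds plus 3 SD, cut at about 0.9% in these data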;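 note: 0% = DMSO-only wells and 100% = 3 µM delta7-dafachronic acid wells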
DAX1 inh-2 – inhibitors of DAX1 repression of SF-1 activated StAR promoter | HEK293T StAR-luciferase reporter, SF-1/DAX-1 repression relief | inhibition, % at 6.8 µM | 370,000 tested, 1.1% active | AID 652010;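 active = inhibition above the mean over all tested compounds plus 3 SD, cut at about 3.6% in these data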;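 note: 0% = DAX-1 cells with DMSO and 100% = cells lacking DAX-1 with DMSO; higher inhibition means more luminescence from relief of DAX-1 repression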
hgDAF12 agonist – agonists of H. glycines DAF-12 nuclear receptor; HEK293 GAL4-hgDAF12 UAS-luciferase reporter, agonist luminescence; normalized to butyrate control; activation, % at 6.8 µM; 370,000 tested, 1.8% active;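 active = activation above a cutoff set at the mean of all screened compounds plus 3 SD, cut at about 10% in these data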;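 note: 0% = DMSO wells and 100% = sodium butyrate wells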
An asterisk follows results filed as active; · = no result shown; ! = not confirmed by another sample.

SMILES | DAX1 inh-1 | GAA850 FXN act | hcDAF12 agonist | ssDAF-12 act | DAX1 inh-2 | hgDAF12 agonist
COc1c(Cl)cc(Cl)cc1C(=O)Nc1ccc(CN2CCOCC2)cc1 | 0.5 | 2.1 | -1.6 | -1.3 | -0.2 | -0.2
COC(CNC(=O)[C@H](Cc1ccccc1)NCC(=O)NC1CCCCC1)OC | · | · | 1.4 | -1.7 | · | 0.3
CC(OP(=O)(O)C(NC(=O)[C@H](Cc1ccc(O)cc1)NC(=O)OC(C)(C)C)C(C)C)C(=O)O (stereo partly drawn) | · | · | 0.0 | -1.6 | · | 0.0
O=C(Nc1ccc(Cl)cc1)N1CCN(Cc2nc3ccccc3c(=O)[nH]2)CC1 | · | · | -2.0 | -1.1 | 1.1 | -0.3
c1ccc(CNc2cncnc2)cc1 | 0.0 | 1.4 | 1.1 | 1.1* | -0.4 | -1.6
Cc1ccc2cc(CCNC(=O)c3cccc([N+](=O)[O-])c3)c(=O)[nH]c2c1 | 0.7 | -1.0 | 0.6 | -0.8 | -0.3 | 4.2
CC(C(=O)NC1CCCc2ccccc21)N1CCN(Cc2ccc3c(c2)OCO3)CC1 (stereo not drawn) | -0.5 | -2.1 | 2.1 | 1.0* | -0.1 | 0.4
O=c1oc(-c2cc3ccccc3o2)nc2sc3c(c12)CCCC3 | 0.8 | -2.2 | 1.1 | 4.2* | 0.3 | -0.1
CC(C)CN=c1cc(-c2ccccc2)oc2ccc(Cl)cc12 | 3.2 | 5.8 | 3.6 | -0.2 | 0.2 | 9.2
Cc1ccc(CSc2ccc(-c3cccs3)nn2)cc1 | 3.0 | 3.0 | 0.1 | -1.3 | 0.6 | 5.3
CCNC(=S)N1CCC(n2cnc3ccccc32)CC1 | 4.6* | 0.8 | 0.8 | -1.5 | -0.2 | -2.6
CN(C)c1cccc(/C=C2\CC3(OC(=O)c4ccco4)CCCN2C3)c1 (stereo not drawn) | · | · | -1.2 | -1.6 | -1.1 | -0.1
O=C(Nc1nccs1)c1ccc(N2C(=O)[C@@H]3[C@H](C2=O)[C@H]2C=C[C@@H]3C2)cc1 | 4.5* | 5.4 | 2.3 | -0.9 | 2.6 | 12.1*
COc1cccc(CN2CCNC(=O)C2CC(=O)N(C)CCC2CCOCC2)c1OC (stereo not drawn) | 6.1* | -1.1 | 0.7 | -1.5 | -1.9 | 2.6
CN(C)c1ccc(C#Cc2ccc3cc(CCO)oc(=O)c3c2)cc1 | 2.9 | 4.2 | · | · | · | ·
O=C(CNc1ccccc1)N/N=C/c1ccc([N+](=O)[O-])cc1 | 1.2 | 0.4 | -1.2 | 1.6* | -0.2 | 3.7
COC(=O)c1[nH]c2ccc(F)cc2c1NS(=O)(=O)c1ccc(OC)cc1OC | -0.4 | -1.7 | 1.8 | 1.1* | -0.1 | 3.4
Cc1ccccc1-n1nc2c(c1NC(=O)c1ccc(S(=O)(=O)N(C)C)cc1)CSC2 | 0.2 | 0.8 | 5.9* | -0.6 | 0.6 | -1.6
N#Cc1c2c(c(Nc3ccc(F)cc3)n3c1nc1ccccc13)CCCC2 | 0.3 | -3.2 | -1.6 | -1.4 | -0.6 | 11.3*
CCCCOC(=O)c1nnc(-c2ccccc2)o1 | 5.1* | 0.1 | 0.0 | -1.8 | -0.2 | -1.7
COc1nc(OC)nc(N2CCC(C(=O)NCc3cccc(OC)c3OC)CC2)n1 | · | · | -3.2 | -1.2 | -1.1 | -1.6
Cc1ccc2nc(-c3ccccn3)c(Nc3ccccc3C)n2c1 | 0.6 | 0.2 | -2.8 | -1.4 | -0.2 | -5.8
c1ccc2c(c1)Nc1cc3ccccc3cc1O2 | 1.5 | 4.5 | 3.6 | 0.9* | 0.0 | 4.8
CCC(C)Cn1cnc2c(SCc3ccccc3F)nc(N)nc21 (stereo not drawn) | -1.8 | 4.8 | -0.1 | -1.5 | 3.3 | 0.8
COc1cccc(NC(=O)C2(C)CCN2C(=O)CCc2ccc(Cl)cc2Cl)c1 (stereo not drawn) | · | -0.1 | -2.1 | 1.6* | 0.0 | -0.2
SMILES | DAX1 inh-1 | GAA850 FXN act | hcDAF12 agonist | ssDAF-12 act | DAX1 inh-2 | hgDAF12 agonist
c1ccc2occc2c1 | 4.3* | -2.0 | 1.7 | -1.1 | 0.0 | -0.1
CC(=O)c1cccc(NC(=O)C2CCN(C(=O)c3ccc([N+](=O)[O-])cc3)CC2)c1 | 1.4 | 2.1 | 4.2 | 2.3* | 0.2 | 3.9
Cc1cc(C)cc(-c2c(C(=O)c3ccc(Br)cc3)[nH]c(N)c2C(=O)NCc2ccc(Cl)cc2)c1 | · | · | 1.5 | -1.5 | · | 0.2
CCOc1ccc(/C=N/n2c(-c3n[nH]c4c3CCC4)n[nH]c2=S)cc1 | · | · | -1.7 | -0.9 | -1.0 | 7.3
CN1CCN(CCCNC(=O)c2ccc(CS(=O)(=O)c3ccc(Br)cc3)o2)CC1 | 4.3* | 1.3 | -2.6 | -1.3 | -0.9 | 0.7
c1coc(-c2nc(-c3ccncc3)no2)c1 | 0.6 | 3.9 | 4.5 | 1.7* | 1.0 | 12.9*
CCOC(=O)[C@]12CCCCC/C=C\1N(Cc1ccc(OC)cc1)C(=O)[C@H]2CC(=O)NCCCCc1ccccc1 | · | · | -2.9 | -1.6 | -0.2 | 2.1
Cc1cc(NC(=O)c2ccc(N3CCCC3)c([N+](=O)[O-])c2)no1 | -0.2 | 1.8 | -0.9 | -1.6 | -0.5 | 4.2
